# Measured values: article PMC4336329 (PLoS ONE, 2015)
# The whole screen tested about 310,000 compounds, of which about 14,000 (4.5%) showed an effect of 50% or more. The effect is printed as a negative number. Many of the other results were omitted from the sample, so strong results are more common in it than they were.
# Target: human ether-à-go-go-related gene (hERG) potassium channel (human, UniProt Q12809)
# Test: primary screen, population patch clamp on CHO cells stably expressing hERG; higher = less effect of the substance
# 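Also: peak tail current of the secondary pulse compared with the same well before compound.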
# human ether-à-go-go-related gene (hERG) potassium channel, sequence (Q12809 whole entry, looked up): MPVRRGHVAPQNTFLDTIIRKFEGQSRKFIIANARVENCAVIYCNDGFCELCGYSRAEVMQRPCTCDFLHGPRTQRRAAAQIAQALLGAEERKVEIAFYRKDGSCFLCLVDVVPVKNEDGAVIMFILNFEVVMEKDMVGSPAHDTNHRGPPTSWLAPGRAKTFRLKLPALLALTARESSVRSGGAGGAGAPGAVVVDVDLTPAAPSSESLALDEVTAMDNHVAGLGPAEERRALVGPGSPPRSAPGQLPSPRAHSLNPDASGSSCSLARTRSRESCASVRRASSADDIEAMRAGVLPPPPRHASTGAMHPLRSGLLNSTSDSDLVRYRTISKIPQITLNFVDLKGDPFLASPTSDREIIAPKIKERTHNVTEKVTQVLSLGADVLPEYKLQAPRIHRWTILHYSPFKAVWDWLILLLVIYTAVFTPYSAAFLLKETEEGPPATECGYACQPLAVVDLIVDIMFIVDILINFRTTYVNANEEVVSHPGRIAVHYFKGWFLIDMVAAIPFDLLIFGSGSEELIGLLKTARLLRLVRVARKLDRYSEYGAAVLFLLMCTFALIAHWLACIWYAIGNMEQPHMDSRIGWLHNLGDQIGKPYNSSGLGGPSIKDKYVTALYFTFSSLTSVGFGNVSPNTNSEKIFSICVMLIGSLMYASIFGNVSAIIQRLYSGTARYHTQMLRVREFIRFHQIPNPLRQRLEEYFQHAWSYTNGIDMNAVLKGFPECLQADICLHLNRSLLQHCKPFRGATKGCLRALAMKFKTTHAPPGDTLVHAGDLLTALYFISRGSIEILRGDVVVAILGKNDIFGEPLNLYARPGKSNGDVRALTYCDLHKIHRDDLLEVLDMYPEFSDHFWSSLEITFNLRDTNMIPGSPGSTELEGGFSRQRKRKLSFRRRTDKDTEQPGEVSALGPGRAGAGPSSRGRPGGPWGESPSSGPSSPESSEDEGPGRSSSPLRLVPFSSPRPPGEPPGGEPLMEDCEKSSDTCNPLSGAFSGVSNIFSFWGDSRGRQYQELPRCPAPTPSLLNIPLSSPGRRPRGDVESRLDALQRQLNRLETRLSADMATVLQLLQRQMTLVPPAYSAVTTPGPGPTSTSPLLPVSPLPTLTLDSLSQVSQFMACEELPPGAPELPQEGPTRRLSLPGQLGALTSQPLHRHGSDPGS
row,SMILES,"hERG current change (%, negative = inhibition) at 10uM [%]"
1,CN(c1ccc(-c2csc(NC(=O)C3CC(=O)N(Cc4ccco4)C3)n2)cc1)S(C)(=O)=O (centres unmarked),-19
2,COCCCNC(=O)c1ccc(-n2nc(C(F)(F)F)cc2-c2cccs2)cc1,-30.6
3,CCCCn1c(N)c(N(CCOC)C(=O)CSCc2ccc(C)cc2)c(=O)[nH]c1=O,13.4
4,CN(C)c1ccc(CNC(=O)CCNS(=O)(=O)c2cc(Br)cnc2N)cc1,12
5,CCN(CC)CCN1C(=O)c2ccccc2NC1c1ccc(F)cc1 (centres unmarked),-64.3
6,CCOC(=O)c1c(CN2CCOCC2)n(-c2ccccc2)c2cc(Br)c(O)cc12.Cl,-7.35
7,CC(C)CN(C(=O)c1ccc(S(=O)(=O)N2CCCC2)cc1)C1CCS(=O)(=O)C1 (centres unmarked),-3.52
8,COCc1ccc(CN2CCC(n3nccc3NC(=O)CCOc3ccccc3)CC2)o1,-0.748
9,O=P(CCN1CCCCC1)(c1ccccc1)c1ccccc1,-5.98
10,O=C1C2C3C=CC(C3)C2C(=O)N1c1ccc(-c2nc3ccccc3o2)cc1 (centres unmarked),15.6
11,CC(C)(C)OC(=O)CNC(=O)c1[nH]cnc1C(=O)Nc1ccc(CNC(=O)OC(C)(C)C)cc1,-0.221
12,O=C1C2CC=C(Cl)CC2C(=O)N1CCC[n+]1cccc2ccccc21 (centres unmarked),8.95
13,Cc1cccc2sc(N3CCN(C(=O)c4cccs4)CC3)nc12,-9.51
14,Cc1ccc(NC(=O)c2cc(-c3ccccc3)n[nH]2)cc1,18.3
15,C=C[C@@H]1c2cc(C)ccc2N(S(=O)(=O)c2ccc(C)cc2)[C@H](c2ccccc2C(F)(F)F)C1(C#N)C#N,7.01
16,Cc1ccc(S(=O)(=O)NCC(c2cccnc2)N2CCc3ccccc32)cc1 (centres unmarked),-2.1
17,CC1CCCN(S(=O)(=O)c2ccc(CN3C(=O)c4cccnc4C3=O)cc2)C1 (centres unmarked),-58
18,CCOCCCN(C)C1CCN(C(=O)c2oc3ccccc3c2NC(=O)COc2ccc(F)cc2)CC1,-80.1
19,CN(c1ccccc1)c1nc(N)c([N+](=O)[O-])c(Nc2cccc(F)c2)n1,24
20,COCCNC(=O)c1ccc(CS(=O)(=O)c2cccc(C(F)(F)F)c2)o1,4.09
21,CC(C)Cc1nc(SCc2cccnc2)c2c(=O)n(C)c(=O)n(C)c2n1,-8.32
22,CCCCc1ccc(NC(=O)N2CCN(c3cc(C)nc4ccccc34)CC2)c(C)c1,-61.6
23,CC(=O)NC(CC(=O)Nc1nccs1)c1ccccc1.O=C(O)C(=O)O (centres unmarked),1.49

row,SMILES,"hERG current change (%, negative = inhibition) at 10uM [%]"
1,COc1ccc(OC)c(CCNC(=O)Cn2nc(C)c3c(C)n(-c4ccc(C)cc4)nc3c2=O)c1,-59
2,Cc1cc(C)cc(OCC(=O)Nc2ccc(N3CCOCC3)cc2N2CCOCC2)c1,-6.54
3,CCc1nc(Nc2ccc(O)cc2)c2oc3ccccc3c2n1.Cl,-13.6
4,COc1cccc(-c2cccc(NC(=O)C3CCN(Cc4ccc(C)o4)CC3)c2)c1,-39.4
5,CCOC(=O)C1=C(COC(=O)COc2ccc(Br)cc2)NC(=O)NC1C (centres unmarked),2.16
6,COc1ccc(NC(=O)C2CCN(C(=O)[C@@H]3Cc4ccccc4CN3)CC2)cc1,-38.2
7,COc1cc(/C=C(/C(=O)c2cccs2)c2nc3ccccc3[nH]2)ccc1O,-22.2
8,Cc1ccc(NC(=O)C2CCN(C(=O)[C@@H]3Cc4ccccc4CN3)CC2)c(C)c1,-41.4
9,CC1Cc2cc(S(=O)(=O)NCCc3ccccc3)ccc2N1C(=O)C1CC1 (centres unmarked),13.7
10,CCOC(=O)N1CCC(NC(=O)CSCc2nc(-c3ccc(OC)c(OC)c3)oc2C)CC1,-2.5
11,Cc1ccc(O)c(CNCCNCc2cc(C)ccc2O)c1,-11.9
12,O=C(c1ccco1)N1CCN(C(=O)c2cc(-c3ccc(F)cc3)no2)CC1,-65.1
13,Cc1ccc(NC(=O)COc2ccc(S(=O)(=O)N3CCOCC3)cc2)cc1,7.98
14,Cc1ccc(CS(=O)Cc2ccc(C(=O)NCc3ccccc3)o2)cc1 (centres unmarked),11
15,COc1ccccc1Nc1nc(N)nc(CN2CCC(Cc3ccccc3)CC2)n1,-84.5
16,Cc1ccc2nc(N3CCC(C(=O)O)CC3)nc(-c3ccccc3)c2c1,-1.95
17,CCN(CC)C(=O)COc1ccc(-c2nnc(N3CCCCC3)c3ccccc23)cc1,-25.4
18,Cc1cc2cc(CN(Cc3cccs3)C(=S)NCc3ccco3)c(=O)[nH]c2cc1C,-13.9
19,CCOc1ccc(NC(=O)CSc2cn[nH]n2)cc1,3.89
20,CCOC(=O)c1sc(=S)n(-c2ccc(OC)cc2)c1N,15.2
21,CC(C)CN(C(=O)COC(=O)CCSc1ccc(F)cc1)c1c(N)n(Cc2ccccc2)c(=O)[nH]c1=O,10.1
22,COc1cccc(C2C(C(=O)c3cc4ccccc4o3)=C(O)C(=O)N2c2cc(C)on2)c1 (centres unmarked),7.91
23,O=C(Cn1cnc2cc([N+](=O)[O-])ccc2c1=O)Nc1cccc2ccccc12,-5.73

row,SMILES,"hERG current change (%, negative = inhibition) at 10uM [%]"
1,Cc1ccc2c(c1)nnn2C1CCN(CC(=O)Nc2ccccc2N2CCOCC2)CC1,-69.8
2,COc1ccc(N2CCN(C(=O)CN3C(=O)C4CC=CCC4C3=O)CC2)cc1 (centres unmarked),12.3
3,CC(=O)NC1(c2cccc(F)c2)CCN(C(=O)Nc2ccc(C#N)cc2)CC1,-13.8
4,COc1cc(CNCCSc2nnnn2C)cc(Br)c1OCc1ccccc1.Cl,-56.3
5,CCC1CCCCN1CCCn1c(=S)[nH]c2ccccc2c1=O (centres unmarked),-56.2
6,Cc1nc2ccccc2c(=O)n1-c1ccc([N+](=O)[O-])cc1,7.26
7,CCCN1CCC(=O)N([C@H](COc2ccccc2)c2ccccc2)CC1,-78.2
8,Cc1sc(NC(=O)c2ccco2)c(C(c2cccnc2)N2CCN(C)CC2)c1C (centres unmarked),-32.7
9,O=C(CNC(=O)c1ccco1)NCC(=O)OCc1cccc(Cl)c1,-13
10,COc1ccc(CNC(=O)CN2CCN(c3cccc(C)c3C)CC2)cc1,-8.46
11,COc1ccc(C(=O)O)cc1S(=O)(=O)N(C)C,16.6
12,O=S(=O)(Nc1nc2ccccc2nc1Nc1ccc(N2CCOCC2)cc1)c1cc(Cl)ccc1Cl,-0.376
13,CCN1CCN(C(=O)c2ccc(CNS(=O)(=O)c3cccc(OC)c3)cc2)CC1,40.7
14,O=C1c2ccccc2NC(c2cccc(F)c2)N1Cc1ccccc1 (centres unmarked),-71.1
15,O=C(Cn1cc(C(=O)C2CC2)c2ccccc21)NCc1ccccc1,3.43
16,CN(C(=O)COC(=O)c1ccccc1NC(=O)c1ccco1)C1CCS(=O)(=O)C1 (centres unmarked),-62.3
17,CNc1nc(N(C)C)nc(N(C)C)n1,-7.71
18,CCc1nnc(NC(=O)CN2CCN(Cc3ccc(C)cc3)CC2)s1,-57.6
19,COc1cc(OC)c(OC)cc1CN1CCCC(C(=O)c2ccccc2SC)C1 (centres unmarked),-58.5
20,CCOC(=O)c1c(NC(=S)Nc2ccccc2)sc2c1CCN(CC)C2,-81.5
21,C/C(=N\NC(=O)c1cc2ccccc2cc1O)c1ccccn1,-3.94
22,O=C(Nc1nnc(-c2cccs2)o1)c1cccc(F)c1,11.8
23,Cc1c[n+](CC(=O)c2ccccc2)cs1.[Br-],22

row,SMILES,"hERG current change (%, negative = inhibition) at 10uM [%]"
1,CCOC(=O)c1cnc2nc(NCc3ccc(OCc4ccccc4)cc3)[nH]n2c1=O,5.06
2,CCOc1ccc(NC(=O)CSc2ccc(-c3cccnc3)nn2)cc1,-5.55
3,COc1ccc(Br)cc1/C=N/NC(=O)CN1CCN(Cc2ccccc2)CC1,-33.1
4,CN1/C(=C/C2CC(=O)NC2=O)C(C)(C)c2ccccc21 (centres unmarked),3.26
5,COCc1[nH]nc2c1C(c1ccccc1F)C(C#N)=C(N)O2 (centres unmarked),11
6,Cc1[nH]c2ccccc2c1/C=N/NC(=O)c1cccc(S(=O)(=O)Nc2cccc(C(F)(F)F)c2)c1,18.6
7,COc1ccc(OC)c(CN2CCN(S(=O)(=O)c3ccccc3)CC2)c1,-79.2
8,Cc1ccccc1NC(=S)N(CCN1CCCCCC1)Cc1cccs1,-39.5
9,Cc1ccc(C)c(S(=O)(=O)N2CCCOC2CNC(=O)C(=O)NCc2ccco2)c1 (centres unmarked),11.6
10,O=[N+]([O-])c1ccc(Oc2ccc(/C=N/O)cc2)nc1,0.3
11,COc1ccc(Oc2nnc(-c3ccc(C)cc3)c3ccccc23)cc1,5.64
12,COC(=O)C1=C(C)NC(C)=C(C(=O)OC)C1c1ccccn1,5.81
13,CC(C)CN1CCN(Cc2cc(F)ccc2-n2cccn2)CC1CCO (centres unmarked),-6.87
14,CSc1ccc(C(=O)C2CCCN(Cc3cc4ccccc4[nH]3)C2)cc1 (centres unmarked),-48.8
15,Cc1cccc(CN2CCc3c(OCC(=O)NCc4ccco4)cccc3C2=O)c1,-51.2
16,O=C(Nc1cccc(-c2ccc(N3CCOCC3)nn2)c1)c1ccc(Cl)cc1,-3.12
17,Cc1ccccc1OCC(=O)NNC(=O)C1CCN(c2ncnc3sc(C)c(C)c23)CC1,-19.3
18,CCOc1ccc(N(CC(=O)NCC2CCCO2)C(=O)CCC(=O)Nc2nccs2)cc1 (centres unmarked),2.69
19,COc1ccc(Cc2nnc(NC(=O)Nc3ccc(C)cc3)s2)cc1OC,10.2
20,O=C(Cc1ccccc1)N1CCC(c2nc(-c3ccc(F)cc3)no2)CC1,-50.6
